Results filed as inconclusive are left out. A call without a number means that no potency is given here. Activity calls are given as the source filed them. Calls follow the shape of the dose curve; as a rule, active = well fitted curve in the direction sought with a large enough effect; inconclusive = small, poorly fitted or top-dose-only effect, or another doubt; inactive = no such curve, though single readings can be large; an effect the other way counts as inactive or inconclusive.
Tests used:
[1] = Quantitative High-Throughput drug screen in 47 multiple myeloma cell lines against the NCATS MIPE library collection: JIM3_ECACC cell viability assay (AID 1918963; also: nearly all actives have a fitted effect of over 35% in size; also: potency is read from the fitted curve at half-maximal effect)
Outline: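 Steps: seed 500 cells per well; pin-transfer MIPE 4.0 library; incubate 48 h at 37C, 5% CO2, humidified; add CellTiter-Glo, 5 min room temperature; read luminescence.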

[2] = Quantitative High-Throughput drug screen in 47 multiple myeloma cell lines against the NCATS MIPE library collection: JIM1_ECACC cell viability assay (AID 1918964; also: potency is read from the fitted curve at half-maximal effect)
Outline: (§1)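 CellTiter-Glo luminescence (ATP) after 48 h compound exposure, 37C/5% CO2; 500 cells/well; MIPE 4.0 approved/investigational drugs pinned in; DMSO = 100%, media only = 0% viability.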

[3] = Quantitative High-Throughput drug screen in 47 multiple myeloma cell lines against the NCATS MIPE library collection: INA6_PLB cell viability assay (AID 1918965; also: nearly all actives have a fitted effect of over 55% in size; also: potency is read from the fitted curve at half-maximal effect)
Outline: as §1

[4] = Quantitative High-Throughput drug screen in 47 multiple myeloma cell lines against the NCATS MIPE library collection: H1112_PLB cell viability assay (AID 1918967; also: nearly all actives have a fitted effect of over 30% in size; also: potency is read from the fitted curve at half-maximal effect)
Outline: as §1

[5] = Quantitative High-Throughput drug screen in 47 multiple myeloma cell lines against the NCATS MIPE library collection: Karpas25_ECACC cell viability assay (AID 1918968; also: nearly all actives have a fitted effect of over 35% in size; also: potency is read from the fitted curve at half-maximal effect)
Outline: as §1

[6] = Quantitative High-Throughput drug screen in 47 multiple myeloma cell lines against the NCATS MIPE library collection: KMS27_JCRB cell viability assay (AID 1918970); also: nearly all actives have a fitted effect of over 30% in size; also: potency is read from the fitted curve at half-maximal effect
Outline: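 ATP-based viability (CellTiter-Glo luminescence) is measured in cells treated 48 h with approved and investigational drugs at 37 °C. Controls are DMSO-only wells for full viability and media-only wells for none.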

[7] = Quantitative High-Throughput drug screen in 47 multiple myeloma cell lines against the NCATS MIPE library collection: KMS12BM_JCRB cell viability assay (AID 1918971); also: nearly all actives have a fitted effect of over 35% in size; also: potency is read from the fitted curve at half-maximal effect
Outline: (§2)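 Relative luminescence from CellTiter-Glo served as the viability signal, referenced to DMSO-treated (100%) and cell-free medium (0%) controls. Treatment lasted 48 hours at 37C with 500 cells per well.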

[8] = Quantitative High-Throughput drug screen in 47 multiple myeloma cell lines against the NCATS MIPE library collection: KMS12PE_JCRB cell viability assay (AID 1918972); also: nearly all actives have a fitted effect of over 30% in size; also: potency is read from the fitted curve at half-maximal effect; as to viability: series mostly up to about 46 µM
Outline: as §1

[9] = Quantitative High-Throughput drug screen in 47 multiple myeloma cell lines against the NCATS MIPE library collection: KMS26_JCRB cell viability assay (AID 1918975); also: nearly all actives have a fitted effect of over 45% in size; also: potency is read from the fitted curve at half-maximal effect
Outline: as §2

[10] = Quantitative High-Throughput drug screen in 47 multiple myeloma cell lines against the NCATS MIPE library collection: MOLP8_DSMZ cell viability assay (AID 1918977); also: nearly all actives have a fitted effect of over 45% in size
Outline: (§3)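 500 cells/well; MIPE 4.0 drugs pin-transferred; 48 h, 37C, 5% CO2. CellTiter-Glo, 5 min RT, luminescence. Controls: DMSO 100%, media 0%.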

[11] = Quantitative High-Throughput drug screen in 47 multiple myeloma cell lines against the NCATS MIPE library collection: NCIH929_DSMZ cell viability assay (AID 1918978); also: nearly all actives have a fitted effect of over 35% in size; also: potency is read from the fitted curve at half-maximal effect
Outline: as §3

[12] = Quantitative High-Throughput drug screen in 47 multiple myeloma cell lines against the NCATS MIPE library collection: OCIMY1_PLB cell viability assay (AID 1918979); also: nearly all actives have a fitted effect of over 35% in size; also: potency is read from the fitted curve at half-maximal effect; as to viability: series mostly up to about 46 µM
Outline: as §3

[13] = Quantitative High-Throughput drug screen in 47 multiple myeloma cell lines against the NCATS MIPE library collection: MM1S_ATCC cell viability assay (AID 1918980); also: nearly all actives have a fitted effect of over 45% in size; also: potency is read from the fitted curve at half-maximal effect
Outline: as §3

[14] = Quantitative High-Throughput drug screen in 47 multiple myeloma cell lines against the NCATS MIPE library collection: LP1_DSMZ cell viability assay (AID 1918982); also: nearly all actives have a fitted effect of over 35% in size; also: potency is read from the fitted curve at half-maximal effect
Outline: as §3

[15] = Quantitative High-Throughput drug screen in 47 multiple myeloma cell lines against the NCATS MIPE library collection: MMM1_PLB cell viability assay (AID 1918976); also: nearly all actives have a fitted effect of over 35% in size; also: potency is read from the fitted curve at half-maximal effect
Outline: as §3

[16] = Quantitative High-Throughput drug screen in 47 multiple myeloma cell lines against the NCATS MIPE library collection: MM1R_ATCC cell viability assay (AID 1918981); also: nearly all actives have a fitted effect of over 35% in size; also: potency is read from the fitted curve at half-maximal effect
Outline: as §3

[17] = Quantitative High-Throughput drug screen in 47 multiple myeloma cell lines against the NCATS MIPE library collection: JJN3_DSMZ cell viability assay (AID 1918966; also: nearly all actives have a fitted effect of over 50% in size; also: potency is read from the fitted curve at half-maximal effect)
Outline: as §1

[18] = Quantitative High-Throughput drug screen in 47 multiple myeloma cell lines against the NCATS MIPE library collection: KMS20_JCRB cell viability assay (AID 1918973); also: nearly all actives have a fitted effect of over 45% in size; also: potency is read from the fitted curve at half-maximal effect
Outline: as §1

Row | Compound | Potency [1] | Potency [2] | Potency [3] | Potency [4] | Potency [5] | Potency [6] | Potency [7] | Potency [8] | Potency [9] | Potency [10] | Potency [11] | Potency [12] | Potency [13] | Potency [14] | Potency [15] | Potency [16] | Potency [17] | Potency [18]
1 | Nc1ncnc2c1ncn2[C@@H]1O[C@@H](CO)[C@H](O)[C@H]1O | inactive | inactive | inactive | inactive | inactive | inactive | inactive | inactive | inactive | inactive | inactive | inactive | inactive | inactive | – | – | – | –
2 | C[C@H](NC(=O)C(=O)Nc1ccccc1C(C)(C)C)C(=O)N[C@@H](CC(=O)O)C(=O)COc1c(F)c(F)cc(F)c1F | inactive | 4.18 µM (active) | 18.7 µM (active) | inactive | 20.9 µM (active) | – | – | 4.69 µM (active) | inactive | – | inactive | – | 11.8 µM (active) | 9.35 µM (active) | inactive | inactive | – | –
3 | CC(C)n1nc(-c2ccc3oc(N)nc3c2)c2c(N)ncnc21 | 0.0074 µM (active) | – | 0.0093 µM (active) | – | – | – | 0.0526 µM (active) | – | 0.132 µM (active) | – | – | – | 0.0105 µM (active) | – | 0.0026 µM (active) | – | 0.0074 µM (active) | 0.0418 µM (active)
4 | CCCCCCCCCCCC1=C(O)C(=O)C=C(O)C1=O | 4.69 µM (active) | 0.59 µM (active) | 2.64 µM (active) | – | 2.96 µM (active) | 0.187 µM (active) | 23.5 µM (active) | 1.18 µM (active) | – | – | – | inactive | – | – | – | – | – | –
5 | COc1ccc(-c2oc3c(CC=C(C)C)c(OC4O[C@H](CO)[C@@H](O)[C@H](O)[C@@H]4O)cc(O)c3c(=O)c2OC2O[C@@H](C)[C@H](O)[C@@H](O)[C@@H]2O)cc1 (some centres not stated) | 20.9 µM (active) | – | 33.2 µM (active) | 23.5 µM (active) | 20.9 µM (active) | 11.8 µM (active) | 18.7 µM (active) | 8.33 µM (active) | 23.5 µM (active) | – | 29.6 µM (active) | 23.5 µM (active) | 20.9 µM (active) | 20.9 µM (active) | 23.5 µM (active) | 20.9 µM (active) | 18.7 µM (active) | –
6 | O=C(O)CCC1CCC(c2cc(F)ccc2F)(S(=O)(=O)c2ccc(Cl)cc2)CC1 (configuration not stated) | inactive | – | 3.32 µM (active) | 9.35 µM (active) | 8.33 µM (active) | 2.64 µM (active) | – | 13.2 µM (active) | – | – | 8.33 µM (active) | inactive | 1.66 µM (active) | inactive | – | inactive | inactive | 5.26 µM (active)
7 | O=C(NC1CCOCC1)c1ccc(-c2cc(-c3cn[nH]c3-c3ccccn3)ccn2)cc1 | inactive | – | inactive | inactive | – | inactive | inactive | inactive | inactive | – | inactive | inactive | – | 14.8 µM (active) | – | 14.8 µM (active) | inactive | –
8 | N#Cc1ccc(NC(=O)Nc2ccccc2Br)c2n[nH]nc12 | inactive | 8.33 µM (active) | – | – | 16.6 µM (active) | 13.2 µM (active) | inactive | 9.35 µM (active) | – | – | 18.7 µM (active) | inactive | 26.4 µM (active) | inactive | – | inactive | – | inactive
9 | Nc1ncnc2c1ncn2[C@@H]1O[C@H](CO)C[C@@H]1O | inactive | – | inactive | inactive | inactive | inactive | 20.9 µM (active) | inactive | inactive | – | inactive | inactive | – | – | 1.32 µM (active) | inactive | – | inactive
10 | CC(C)(Cc1ccc2ccccc2c1)NC[C@@H](O)COc1cccc(Cl)c1C#N | inactive | – | inactive | inactive | inactive | – | inactive | inactive | inactive | – | inactive | inactive | 16.6 µM (active) | inactive | – | – | 5.9 µM (active) | –
11 | CO[C@H]1C=CO[C@@]2(C)Oc3c(C)c(O)c4c(O)c(c5c(c4c3C2=O)NC2(CCN(CC(C)C)CC2)N=5)=NC(=O)C(C)=CC=C[C@H](C)[C@H](O)[C@@H](C)[C@@H](O)[C@@H](C)[C@H](OC(C)=O)[C@H]1C | inactive | inactive | – | inactive | 16.6 µM (active) | – | – | 11.8 µM (active) | – | – | inactive | inactive | – | – | – | 10.5 µM (active) | – | –
12 | CC(=NNC(=S)N1CCC1)c1ccccn1 | inactive | – | inactive | inactive | inactive | 0.001 µM (active) | 0.0042 µM (active) | 0.001 µM (active) | – | inactive | inactive | 0.0074 µM (active) | – | – | – | – | – | –
